Compound activity as filed in PubChem.
Compounds with a hit are over-represented: about 1.3% of the library has one in this group of screens.
NPR1 activator: GC-A (human) enzyme activation; AID 1671463; 370,000 compounds, 0.14% hits; P16066; activation, % at 10 µM; HEK293 GC-A cells, cGMP TR-FRET, EC30 ANP; 0% at EC30 ANP, 100% saturating ANP; in the data active = activation above about 40%
ADAM17 inh: inhibitors of human ADAM17 | inhibition, % at 6.95 µM | P78536 | 370,000 compounds, 0.83% hits | recombinant ADAM17, EDANS/DABCYL FRET peptide cleavage | AID 720648;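 active = inhibition above the mean of compounds lying between control limits plus 3 SD, set per campaign, cut at about 8.5% in these data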;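 note: 0% = DMSO-only wells as the low control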
Target sequence (P78536 215-824 limits assumed): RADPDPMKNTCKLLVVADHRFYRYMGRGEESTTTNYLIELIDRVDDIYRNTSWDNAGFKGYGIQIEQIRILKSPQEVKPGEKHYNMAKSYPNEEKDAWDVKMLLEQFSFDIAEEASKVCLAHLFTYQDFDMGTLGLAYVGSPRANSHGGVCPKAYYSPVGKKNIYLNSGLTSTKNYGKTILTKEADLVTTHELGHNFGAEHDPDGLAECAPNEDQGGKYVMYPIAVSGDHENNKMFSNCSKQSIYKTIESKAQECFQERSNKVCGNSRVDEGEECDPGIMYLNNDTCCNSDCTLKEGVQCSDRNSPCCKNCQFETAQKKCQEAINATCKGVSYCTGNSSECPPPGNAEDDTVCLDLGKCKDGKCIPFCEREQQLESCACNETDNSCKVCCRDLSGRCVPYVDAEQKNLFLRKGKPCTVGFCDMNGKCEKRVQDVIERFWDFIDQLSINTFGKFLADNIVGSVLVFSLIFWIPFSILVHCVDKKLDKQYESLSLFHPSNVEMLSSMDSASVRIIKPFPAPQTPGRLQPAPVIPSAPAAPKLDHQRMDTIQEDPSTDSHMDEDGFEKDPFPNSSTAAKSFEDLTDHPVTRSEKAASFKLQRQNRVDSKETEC
NPR2 activator: GC-B (human) receptor activation; P20594; HEK293-GC-B cells, CNP EC30, cGMP TR-FRET; 0% at EC30 CNP, 100% saturating CNP; activation, % at 10 µM; 370,000 compounds, 0.11% hits; AID 1920062;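 active = activation at 10 µM reaching about 35% in either raw or pattern-adjusted values, limit read from the data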
ADAM10 inh: inhibitors of human ADAM10; O14672; recombinant ADAM10, EDANS/DABCYL FRET peptide cleavage, 3 h; inhibition, % at 7 µM; 370,000 compounds, 0.62% hits; AID 720582;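 active = inhibition above a per-campaign cutoff equal to the mean of compounds falling between control-based bounds plus 3 SD, cut at about 20% in these data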;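 note: 0% = DMSO wells while the 100% control is not disclosed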
ADAM10 confirm: confirmation of inhibitors of human ADAM10. AID 743208. shares compounds with ADAM10 inh. 2,100 compounds, 1% hits. inhibition, % at 6.95 µM. ADAM10 QFRET peptide cleavage, EDANS fluorescence;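 active = inhibition above about 20% chosen separately for each screening run, limit read from the data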;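 note: 0% = DMSO wells and 100% = marimastat wells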
ADAM17 counter: ADAM17 inhibition, counter-screen for ADAM10 exosite hits; ADAM17 QFRET peptide cleavage, EDANS fluorescence; inhibition, % at 6.95 µM; 2,100 compounds, 0.5% hits; shares compounds with ADAM10 inh;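 active = mean triplicate inhibition above the solvent-only control wells' mean plus 3 SD, cut at about 12% in these data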;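 note: 0% = DMSO wells and 100% = marimastat wells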
ADAM10 ctr: ADAM10 inhibition, counter-screen for ADAM17 exosite hits | recombinant ADAM10, EDANS/DABCYL FRET peptide cleavage, 3 h | shares compounds with ADAM17 inh | inhibition, % at 6.95 µM | 2,900 compounds, 47% hits;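 active = mean inhibition over the triplicate runs exceeds the activity threshold set in the earlier primary screen, cut at about 20% in these data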;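 note: 0% = DMSO wells and 100% = marimastat wells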
ADAM17 confirm: human ADAM17 inhibition, confirmation | shares compounds with ADAM17 inh | recombinant ADAM17, EDANS/DABCYL QFRET peptide cleavage | inhibition, % at 6.95 µM | 2,900 compounds, 65% hits;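 active = mean inhibition across replicates above the hit cutoff set in the primary screen, cut at about 8.5% in these data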;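 note: 0% = DMSO wells and 100% = marimastat wells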
Numbers without * were called inactive; i = inactive; · = no result given.

SMILES	NPR1 activator	ADAM17 inh	NPR2 activator	ADAM10 inh	ADAM10 ctr	ADAM17 confirm	others
CC(C)C[C@H](NC(=O)c1nc[nH]c1C(=O)NCC(=O)OCc1ccccc1)C(=O)OCc1ccccc1	0	24*	4	45*	36*	21*	ADAM10 confirm=6;ADAM17 counter=2
CCOc1ccccc1C(=O)NCC(=O)OCCOc1cccc(Cl)c1	-2	3	-9	4	·	·
Cc1[nH]c2ccccc2c1C(=O)C(=O)N1CCN(c2cccc(Cl)c2)CC1	-12	18*	-7	24*	25*	8.8*	ADAM10 confirm=2;ADAM17 counter=0
CCOC(=O)Cn1c(S(=O)(=O)Cc2ccc(F)cc2)nc(-c2ccccc2)c1-c1ccccc1	-14	2	-11	3	·	·
CC(NS(=O)(=O)OCC(Cl)(Cl)Cl)c1ccc(C(C)(C)C)cc1 (centres undefined)	1	15*	6	31*	45*	22*	ADAM10 confirm=9;ADAM17 counter=3
CCN(CC)C(=O)CSC(Nc1ccc(F)cc1)=C(C#N)C#N	0	2	3	6	·	·
CC(C)C[C@H](NC(=O)c1nc[nH]c1C(=O)NCC(=O)OC(C)(C)C)C(=O)OCc1ccccc1	-2	14*	3	30*	36*	19*	ADAM10 confirm=3;ADAM17 counter=1
O=C(CN1C(=O)NC2(CCCCCC2)C1=O)NCCc1ccccc1	2	-2	6	-3	·	·
O=C(NC(Cc1c[nH]c2ccccc12)C(=O)O)c1cccs1 (centres undefined)	4	2	-1	6	·	·
C[C@@H](NC(=O)c1nc[nH]c1C(=O)N[C@@H](CCCCNC(=O)OC(C)(C)C)C(=O)OC(C)(C)C)c1ccccc1	1	22*	11	43*	37*	16*	ADAM10 confirm=-1;ADAM17 counter=0
CNC(=O)[C@@H](NC(=O)[C@H](CC(C)C)[C@H](O)C(=O)NO)C(C)(C)C	3	99*	-8	95*	106*	102*	ADAM10 confirm=100*;ADAM17 counter=102*
CCN1C(=O)/C(=C/c2ccc(C)s2)NC1=S	35	10*	38*	14	12	12*
COc1ccc2c(c1)CCCN2C(=O)C1CCCN(S(=O)(=O)c2ccc(C)c(C)c2)C1 (centres undefined)	4	7	-7	-2	·	·
Cc1nn(Cc2c(F)c(F)c(F)c(F)c2F)c(C)c1NC(=O)c1ccc(COc2ccc(Cl)cc2Cl)o1	1	11*	-2	25*	45*	19*	ADAM10 confirm=5;ADAM17 counter=2
O=S(=O)(c1ccc(NC(=S)NCCC(c2ccccc2)c2ccccc2)cc1)N1CCOCC1	-2	15*	5	21*	31*	17*	ADAM10 confirm=11;ADAM17 counter=4
CNC(=S)N/N=C/c1cn(Cc2c(F)cccc2Cl)c2ccccc12	29	8	31	8	·	·
O=[N+]([O-])c1ccccc1S(=O)(=O)Nc1ccc(S(=O)(=O)Nc2nccs2)cc1	5	0	6	8	·	·
Cc1ccc(Cc2c(C(C)(C)C)nc3cc(C)c(Br)c(C)n23)cc1	2	-4	-7	-6	·	·
Cc1cc(NC(=O)COC(=O)[C@@H](NS(=O)(=O)c2ccccc2)C(C)C)no1	-2	-1	0	-9	·	·
C#CCn1c(S(=O)(=O)Cc2ccc(F)cc2)nc(-c2ccccc2)c1-c1ccccc1	-14	8.7*	-8	16	22*	16*
Cc1ccc(-c2nn(Cc3ccccc3)cc2C(=O)N2CCN(c3ccccn3)CC2)cc1	0	-10	2	-6	·	·
Cc1cc(C(=O)COC(=O)CC2Sc3ccccc3NC2=O)c(C)n1-c1ccccc1 (centres undefined)	-3	18*	3	28*	21*	12*	ADAM10 confirm=10;ADAM17 counter=1
CCOC(=O)c1ccc(NC(=O)CN(Cc2ccc(Cl)cc2)S(C)(=O)=O)cc1	-8	11*	-4	26*	25*	15*	ADAM10 confirm=1;ADAM17 counter=0
CCc1c(O)nc(SCC(=O)Nc2ccc(Cl)cc2)n(-c2ccccc2)c1=O	6	-2	-13	-10	·	·
COc1ccc(NC(=O)Nc2ccc3c(c2)C(=O)N([C@H](C)CO)C[C@H](C)[C@@H](CN(C)S(=O)(=O)c2cccs2)O3)cc1	1	16*	5	21*	14	10*	ADAM10 confirm=3;ADAM17 counter=0
SMILES	NPR1 activator	ADAM17 inh	NPR2 activator	ADAM10 inh	ADAM10 ctr	ADAM17 confirm	others
Cc1ccc(CNC(=O)c2cc(-c3ccccc3C)nn2CC2CC(c3cccnc3)=NO2)cc1 (centres undefined)	-1	3	-7	10	·	·
O=C(c1cccs1)N1N=C(c2ccccc2)CC1c1ccc(O)cc1 (centres undefined)	22	16*	13	27*	30*	21*	ADAM10 confirm=14;ADAM17 counter=4
Cc1ccccc1-c1noc(-c2ccc(O)cc2)n1	·	13*	·	33*	19	12*	ADAM10 confirm=2;ADAM17 counter=0
O=C(O)c1cccc(COc2cccc3ccccc23)c1	1	1	-2	-2	·	·
COc1ccc(C2c3ccc4ccccc4c3Oc3ncn(CCCO)c(=N)c32)cc1OC (centres undefined)	-15	-2	-10	-3	·	·
CN(C)S(=O)(=O)c1cc(C(=O)Nc2ccccc2C(=O)NC2CC2)ccc1Cl	-3	-2	-1	-11	·	·
CCCCn1c(NCc2ccccc2O)nc2ccccc21	-15	1	-19	4	·	·
COc1cc(C(O)c2nc(/C=C/c3ccccc3)cs2)ccc1F (centres undefined)	5	17*	4	42*	22*	11*	ADAM10 confirm=3;ADAM17 counter=1
O=C(Nc1ccc(OC(=O)c2ccco2)cc1)c1ccco1	6	0	-1	-4	·	·
Cc1cc(=O)oc2cc(O)cc(OCc3ccccc3)c12	5	i	1	i	·	·
C=CCC[C@@H](Cc1ccc(F)cc1)C(=O)OC[C@@H](NC(=O)[C@H](CC=C)CC(=O)N(CCO)Cc1ccccc1)c1ccccc1	-6	11*	-6	27*	36*	20*	ADAM10 confirm=11;ADAM17 counter=4
COc1cccc(-c2nn(-c3ccc(C)cc3)cc2C(=O)N(C)CC(=O)Nc2cccc(F)c2)c1	-2	8	0	20	·	·
Cc1cc(NC(=O)CSCC(=O)N(c2ccc(F)cc2)C(C(=O)NC2CCCCC2)c2ccc(O)c(O)c2)no1 (centres undefined)	5	3	-2	8	·	·
O=C(c1cccs1)N1N=C(c2ccc(O)cc2)CC1c1ccccc1 (centres undefined)	-23	-17	-19	-63	·	·
CCOC(=O)c1c(C)nc2sc3c(=O)n(-c4ccc(C(C)=O)cc4)cnc3c2c1-c1ccc(OC)cc1	5	-5	-12	-1	·	·
